Assays:
Conditions in all cases: concentration: 1 μM, replicates: in singlicate; n = 1
DRAK1 = test system: T1, DRAK1
T1 construct: gene STK17A

DRAK2 = test system: T2, DRAK2
T2 construct: gene STK17B

DYRK1A = test system: DYRK1A
DYRK1B = test system: DYRK1B
DYRK2 = test system: DYRK2
EGFR = test system: EGFR
EIF2AK1 = test system: EIF2AK1
EPHA1 = test system: EPHA1
EPHA2 = test system: EPHA2
EPHA3 = test system: EPHA3
EPHA4 = test system: EPHA4
EPHA5 = test system: EPHA5
EPHA6 = test system: EPHA6
EPHA7 = test system: EPHA7
EPHA8 = test system: EPHA8
EPHB1 = test system: EPHB1
EPHB2 = test system: EPHB2
EPHB3 = test system: EPHB3
EPHB4 = test system: EPHB4
EPHB6 = test system: EPHB6
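Note: KINOMEscan kinase panel screen.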

Compound	%Inh (DRAK1)	%Inh (DRAK2)	%Inh (DYRK1A)	%Inh (DYRK1B)	%Inh (DYRK2)	%Inh (EGFR)	%Inh (EIF2AK1)	%Inh (EPHA1)	%Inh (EPHA2)	%Inh (EPHA3)	%Inh (EPHA4)	%Inh (EPHA5)	%Inh (EPHA6)	%Inh (EPHA7)	%Inh (EPHA8)	%Inh (EPHB1)	%Inh (EPHB2)	%Inh (EPHB3)	%Inh (EPHB4)	%Inh (EPHB6)
O=c1cc(N2CCOCC2)nc2n(Cc3cccc(Cl)c3Cl)ccn12 [GSK2286295]	0%	0%	14%	30%	21%	20%	0%	0%	4%	18%	0%	0%	0%	3%	12%	13%	0%	11%	14%	24%
CC(=O)Nc1nc2cnc(Nc3cc(NC(=O)c4cccc(CCC#N)c4)ccc3C)nc2s1	0%	0%	0%	42%	0%	6%	21%	0%	34%	0%	16%	6%	27%	10%	16%	6%	24%	14%	19%	45%
Cn1ccc2ncnc(Oc3ccc(NC(=O)Nc4ccccc4)cc3)c21	0%	0%	6%	40%	0%	3%	22%	7%	0%	0%	0%	0%	18%	0%	0%	0%	1%	22%	6%	35%
COC(=O)c1c(-c2ccccc2)c2cc(C(=O)O)ccc2c(=O)n1Cc1ccccc1	0%	0%	7%	32%	0%	0%	0%	0%	3%	15%	0%	0%	0%	0%	0%	6%	12%	0%	0%	0%
COc1ccc(Nc2nccc(-c3cccc(NC(=O)c4cc5cc(F)ccc5[nH]4)c3)n2)cc1 [GSK1229782]	24%	0%	5%	25%	12%	22%	10%	56%	9%	35%	6%	0%	11%	10%	26%	32%	14%	25%	32%	25%
Fc1cc(Cl)ccc1Nc1ccnc2cc(I)ccc12 [GW551191]	0%	0%	33%	60%	4%	21%	0%	71%	26%	0%	13%	0%	34%	6%	44%	32%	25%	17%	15%	53%
COc1ccc(Nc2nccc(NCCNC(=O)Nc3ccccc3F)n2)cc1 [GSK1379901]	2%	0%	19%	0%	6%	20%	10%	33%	25%	0%	14%	0%	6%	7%	25%	0%	0%	27%	32%	4%
COc1ccc2nc(-c3cccc(C)n3)nc(Nc3ccncc3)c2c1 [GSK204919]	0%	0%	24%	0%	0%	20%	0%	0%	20%	0%	23%	0%	18%	0%	9%	6%	0%	14%	15%	0%
O=C(Nc1n[nH]c2cc(-c3cccc(F)c3F)ccc12)C1CC1 [SB-733894]	0%	0%	2%	0%	14%	12%	23%	13%	16%	18%	1%	0%	0%	0%	0%	0%	20%	10%	62%	31%
Nc1ncnc2[nH]c(-c3ccccc3)nc12 [AH5015]	5%	0%	46%	15%	68%	25%	100%	16%	23%	0%	23%	0%	8%	29%	25%	0%	8%	16%	19%	25%
Cn1ccc2ncnc(Oc3cccc(C(=O)Nc4ccccc4)c3)c21	0%	12%	2%	24%	0%	0%	18%	0%	0%	0%	4%	16%	0%	0%	0%	0%	0%	0%	9%	0%
